An excerpt weighted towards active compounds, which were near 1.6% of everything screened.
Sa RN4220 lethal – kills Staphylococcus aureus RN4220. S. aureus RN4220 growth, OD600, 16 h. inhibition, % (test concentration not listed). 0.33% of 330,000 active; in the data active = inhibition above about 85%;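 note: plate controls were untreated cells for no effect and reference antibiotic for full effect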
ugtP null kill – compounds lethal to S. aureus RN4220 ugtP deletion mutant; growth inhibition, % (no concentration beside the values); 0.54% of 330,000 active; OD600 growth, 16 h; in the data active = growth inhibition above about 68%;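 note: plate controls were untreated wells for no effect and antibiotic for full effect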
CCHFV vOTU inh – CCHFV vOTU protease inhibition | Pep-AMC fluorescence | inhibition, % at 11.5 µM | 0.55% of 370,000 active | AID 651958; in the data active = inhibition above about 30%; note: 0% = vehicle wells with enzyme and 100% = no enzyme wells
BJeLR viability – kills HRASV12-expressing BJeLR cells; AID 1554; 0.17% of 300,000 active; inhibition, % (no concentration beside the values); BJeLR (HRASV12) viability, CellTiter-Glo ATP luminescence, 48 h; in the data active = inhibition above about 50%
RecA intein inh – inhibitors of M. tuberculosis RecA intein splicing; cell-free RecA intein splicing, fluorescence; inhibition, % (no concentration beside the values); 0.75% of 290,000 active; in the data active = inhibition above about 30%;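 note: 0% = vehicle wells and 100% = reference inhibitor control wells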
Target sequence (P9WHJ3 whole entry, looked up): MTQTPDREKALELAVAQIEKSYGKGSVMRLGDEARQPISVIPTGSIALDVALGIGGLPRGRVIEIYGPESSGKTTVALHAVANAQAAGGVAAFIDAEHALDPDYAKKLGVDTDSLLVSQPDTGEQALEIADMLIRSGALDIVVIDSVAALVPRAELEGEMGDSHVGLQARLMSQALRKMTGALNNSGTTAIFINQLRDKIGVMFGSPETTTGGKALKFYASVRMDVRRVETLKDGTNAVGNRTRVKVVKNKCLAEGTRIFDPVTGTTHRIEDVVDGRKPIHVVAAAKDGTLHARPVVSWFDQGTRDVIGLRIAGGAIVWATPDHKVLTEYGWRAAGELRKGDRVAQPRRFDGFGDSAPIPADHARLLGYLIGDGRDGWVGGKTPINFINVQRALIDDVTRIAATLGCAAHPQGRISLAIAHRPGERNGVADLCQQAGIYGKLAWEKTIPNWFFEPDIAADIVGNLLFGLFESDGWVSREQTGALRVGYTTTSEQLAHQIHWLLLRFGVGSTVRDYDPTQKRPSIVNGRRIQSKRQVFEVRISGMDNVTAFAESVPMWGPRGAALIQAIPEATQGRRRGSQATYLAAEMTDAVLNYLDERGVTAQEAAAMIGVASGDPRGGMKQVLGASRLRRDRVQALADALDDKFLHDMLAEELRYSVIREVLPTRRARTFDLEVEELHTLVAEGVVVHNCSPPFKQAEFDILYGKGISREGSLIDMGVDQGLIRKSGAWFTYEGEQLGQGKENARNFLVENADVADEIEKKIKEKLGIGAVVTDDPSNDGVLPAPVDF
Mtb hypoxia rep – Mtb hypoxia fluorescent reporter inhibition | AID 1159583 | M. tuberculosis hypoxia-regulated fluorescent reporter, fluorescence | fluorescence inhibition, % (no concentration beside the values) | 0.1% of 300,000 active; in the data active = fluorescence inhibition mostly above about 23%, no sharp cut-off; inactive = mostly below about 17%
GFP chromo cs – counter-screen: blocks GFP chromophore formation | shares compounds with RecA intein inh | cell-free GFP chromophore formation, fluorescence | EC50, µM | 83% of 2,100 active | AID 434968; call rule not given here
* marks the source's active call; other numbers are inactive results; ? = inconclusive; / = no result given.

SMILES | Sa RN4220 lethal | ugtP null kill | CCHFV vOTU inh | BJeLR viability | RecA intein inh | Mtb hypoxia rep | GFP chromo cs
CNCC1Oc2c(NC(=O)C3CC3)cccc2C(=O)N(C(C)CO)CC1C (configuration not stated) | -2.3 | -0.6 | / | / | / | -4.8 | /
Cc1ccc(S(=O)(=O)c2c(N)n(CCC(C)C)c3nc4ccccc4nc23)cc1 | -6.3 | -32.1 | -6.2 | -0.7 | 84.5* | 2.1 | 10.9*
COc1ccc(NC(=O)c2ccc([N+](=O)[O-])o2)cc1 | 13.6 | 59.8 | -6.9 | 5.8 | -0.8 | / | /
O=C(CNC(=O)c1ccccc1)N/N=C/c1ccc([N+](=O)[O-])o1 | / | / | 24.8 | -0.5 | 57.5* | / | >38
Cc1ccc(CN=Cc2[nH]c3ccc(Br)c(Cl)c3c2O)cc1 | 15.8 | -15.0 | -7.2 | -0.5 | 74.7* | 5.7 | 4.81*
CCCCNC(=O)C1CC=CC2CCN(Cc3ccc(Cl)c(Cl)c3)C(=O)C21 (configuration not stated) | -0.6 | -4.1 | / | / | / | -9.0 | /
Cc1cc(C)n(-c2ccc(NN=C(C#N)C#N)cc2)n1 | 66.8 | 35.6 | -5.8 | 5.3 | 57.0* | 19.9 | 19.3*
CN(C)CCN1C(=O)C(=O)C(=C(O)c2ccc(OCc3ccccc3)cc2)C1c1ccncc1 (configuration not stated) | 3.6 | -3.0 | / | / | / | 8.9 | /
Cc1ccc2c(c1)=N/C(=N\c1[nH]c(O)c3ccccc13)N=2 | / | / | 10.7 | / | / | / | /
CC1=CC(=Nc2c(C)n(C)n(-c3ccccc3)c2=O)C=CC1=O | / | / | / | 1.6 | 56.7* | / | 26.9*
COc1cc(F)c(C2=CC(=O)CC(c3ccc(F)cc3)C2)cc1F (configuration not stated) | 1.9 | 1.4 | / | / | / | 22.0 | /
CC1=NNC(=O)C1Cc1ccccc1C (configuration not stated) | 0.9 | 1.8 | -2.8 | -3.9 | 95.3* | 10.4 | 0.737*
COc1ccccc1C1CN(c2ccccc2)N=C1c1cccs1 (configuration not stated) | -15.0 | 44.2 | -17.6 | -4.9 | -12.1 | 15.6 | /
COCCN1C(=O)NC(c2ccccc2)C(C(C)=O)=C1C (configuration not stated) | 8.2 | -5.8 | / | / | / | 11.0 | /
CN1CCN(C(c2ccc(C(F)(F)F)cc2)c2cc(Cl)c3cccnc3c2O)CC1 (configuration not stated) | / | / | 7.3 | 19.0 | 44.5* | / | 17.9*
CCc1nnc(NN=Cc2ccccc2F)n1N | 13.4 | 2.6 | / | / | / | 14.6 | /
Cc1ccc(-c2noc(-c3ccccc3C(=O)N3CCOCC3)n2)cc1 | 3.6 | 7.6 | -7.6 | -2.9 | -3.1 | 7.9 | >38
CCOC(=O)C1(CCOc2ccccc2)CCN(Cc2ccc(O)c(Cl)c2)CC1 | 0.8 | 2.9 | 2.6 | 8.6 | 42.7* | 11.0 | >38
O=C(NCc1ccc2c(c1)OCO2)c1ccc(Br)cc1 | -0.1 | 2.5 | -6.8 | -11.9 | -1.8 | / | /
COc1ccc(CN2C(CC(=O)O)c3cc(F)ccc3S2(=O)=O)cc1 (configuration not stated) | 4.3 | -1.3 | / | / | / | 14.0 | /
Cc1ccc(-c2nc(CN3CCCC(C(=O)N4CCOCC4)C3)c(C)o2)cc1 (configuration not stated) | -0.4 | 5.7 | -5.7 | -1.6 | 43.7* | 3.2 | >38
N#CCC(=O)N1CC2(CC(c3cccc(NC(=O)COc4ccc(Cl)cc4)c3)=NO2)CC1C(N)=O (configuration not stated) | 7.0 | 1.2 | / | / | / | 4.3 | /
Clc1ccc(CO/N=C/c2cccs2)cc1 | / | / | 9.8 | -6.2 | -0.9 | / | /
CCOC(=O)c1c(OCC)[nH]c2c1cc(O)c1ccccc12 | 27.5 | -11.3 | -1.9 | -6.4 | 95.3* | 6.7 | 4.26*
COc1ccc(-n2nc3c(c2NC(=O)CCl)CSC3)cc1 | / | / | 17.9 | 16.0 | 33.5* | / | >38
SMILES | Sa RN4220 lethal | ugtP null kill | CCHFV vOTU inh | BJeLR viability | RecA intein inh | Mtb hypoxia rep | GFP chromo cs
CCCCOc1c(Br)cc(/C=N/O)cc1OCC | / | / | 12.7 | -14.9 | 0.7 | / | /
O=C(CN1C(=O)/C(=C2\SC(=S)N(CCS(=O)(=O)O)C2=O)c2ccccc21)Nc1cccc(Br)c1 | 2.1 | -10.1 | 11.7 | -3.0 | 45.8* | 0.0 | 25*
CON=C(C(=O)NC1C(=O)N2C(C(=O)O)=C(CSc3nc(=O)c(=O)[nH]n3C)CSC12)c1csc(N)n1 (configuration not stated) | / | / | 6.3 | / | / | / | /
CC(C)(C)c1cc(C(c2cccnc2)N2CCN(CCO)CC2)cc(C(C)(C)C)c1O (configuration not stated) | 70.8 | 80.8 | 0.5 | 17.8 | 37.9* | 20.5 | 35.3*
O=C(N/N=C/c1ccc([N+](=O)[O-])o1)c1ccc(O)cc1 | / | / | 10.4 | 18.0 | 55.8* | / | >38
C=C(C)C(=O)Nc1cccc(C2=NOC3(C2)CC(C(N)=O)N(C(=O)C=CC)C3)c1 (configuration not stated) | 1.6 | -3.9 | / | / | / | -1.6 | /
CC1(C)Cc2ccccc2C2=NNC(=O)C2=N1 | 21.5 | 12.0 | -128.6 | -13.0 | 94.1* | 15.5 | 1.1*
CCCCCCSc1ccc(C2C3C(=O)N(C)C(=O)C3[C@]3(C(=O)OC)CCCCN23)cc1OC (some centres not stated) | -2.7 | 9.9 | / | / | / | 7.4 | /
Cc1ccc(Nc2cc(C)nn2-c2nc(C)cc(=O)[nH]2)cc1 | 97.6* | 99.1* | / | 39.7 | 39.3* | 19.9 | >38
Cc1ccc(SCc2[nH]nc3c2C2(C(=O)Nc4ccc([N+](=O)[O-])cc42)C(C#N)=C(N)O3)cc1 (configuration not stated) | -5.0 | -22.4 | 19.6 | -5.2 | 12.5 | -3.7 | /
O=C1C(Cl)=C(N2CCOCC2)C(=O)N1c1ccccc1Cl | -2.2 | 2.7 | / | -28.3 | 85.9* | -3.0 | 5.62*
COCc1cc(Sc2ccc(Cl)cc2)nc(-c2ccccc2)n1 | -11.8 | 72.4 | 2.2 | 3.1 | / | / | /
COc1cc(OC)c(NC(=O)Cn2cccc2)cc1Cl | 6.4 | 13.0 | -6.4 | 1.7 | 4.3 | 12.5 | /
ClCc1nnc(-c2cc3c(s2)CCCC3)o1 | 15.2 | 3.2 | 2.1 | 7.8 | 39.4* | 16.5 | 27.6*
COc1cccc(-n2nc(C#N)c(Cl)cc2=O)c1 | 40.3 | 9.8 | 6.1 | -28.6 | 73.4* | 21.5 | 21.1*
CCCCn1c(NC(=O)c2ccco2)c(S(=O)(=O)c2ccc(C)cc2)c2nc3ccccc3nc21 | 2.4 | -9.5 | -12.2 | 1.8 | 56.8* | 6.7 | ?

High-throughput results (PubChem)
